The results in this text go back to PubChem BioAssay (NCATS).

A short description of assay [1]: BET inhibitor-based combinations targeting novel dependencies in MECOM-rearranged (r) AML: SET-2 cell line (AID 2202231). Also: nearly all actives have a fitted effect of over 35% in size. Also: potency is read from the fitted curve at half-maximal effect.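 As to viability: plate controls were DMSO treated cells for no effect and wells without cells for full effect.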 Conditions: SET-2 AML cells viability, CellTiter-Glo luminescence, 48 h; viability: hits give low values, concentration not given here. The method, boiled down:
(§1)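 Readout: CellTiter-Glo luminescence. Exposure: 48 h, 11 concentrations, 500 cells/well. Metric: AUC and within-line Z-AUC after DMSO/empty-well normalization.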
On the technique in general: In ATP-based viability assays light output follows the ATP content of the culture.

A short description of assay [2]: BET inhibitor-based combinations targeting novel dependencies in MECOM-rearranged (r) AML: MV-4-11 cell line (AID 2202233). Also: nearly all actives have a fitted effect of over 45% in size. Also: potency is read from the fitted curve at half-maximal effect.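 As to viability, % of control: plate controls were DMSO for no effect and blank wells for full effect.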 The method, boiled down:
(§2)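 Seeding density was 500 cells/well, and drug exposure lasted 48 hr under standard culture conditions. Read-out used CellTiter-Glo reagent with a 15 min room-temperature incubation before luminescence measurement; AUC and Z-AUC summarize the normalized responses.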

A short description of assay [3]: BET inhibitor-based combinations targeting novel dependencies in MECOM-rearranged (r) AML: HNT-34 cell line (AID 2202234).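 Also: plate controls were vehicle wells for no effect and cell-free wells for full effect; nearly all actives have a fitted effect of over 35% in size.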 The gist of the method: as §2
Assay [4] is described as follows: BET inhibitor-based combinations targeting novel dependencies in MECOM-rearranged (r) AML: UCSD-AML1 cell line (AID 2202235).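 Also: series mostly up to about 46 µM; plate controls were DMSO vehicle wells for no effect and blank wells for full effect; nearly all actives have a fitted effect of over 40% in size.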 The method, boiled down:
as §2

The nature of assay [5]: BET inhibitor-based combinations targeting novel dependencies in MECOM-rearranged (r) AML: AML-191 cell line (AID 2202236; also: nearly all actives have a fitted effect of over 35% in size; also: potency is read from the fitted curve at half-maximal effect;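 as to viability (% of control): plate controls were vehicle wells for no effect and wells without cells for full effect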). The gist of the method:
as §1

A short description of assay [6]: BET inhibitor-based combinations targeting novel dependencies in MECOM-rearranged (r) AML: AML-194 cell line (AID 2202237;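 also: plate controls were vehicle wells for no effect and wells without cells for full effect; nearly all actives have a fitted effect of over 40% in size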). The method, boiled down:
as §1

Inconclusive results are not listed. A number with no mark means an inactive call. Calls of active or inactive are those of the source. Calls follow the shape of the dose curve; as a rule, active = well fitted curve in the direction sought with a large enough effect; inconclusive = small, poorly fitted or top-dose-only effect, or another doubt; inactive = no such curve, though single readings can be large; an effect the other way counts as inactive or inconclusive.

Turning to `CCCCCCCCCCCCCCCCCCCCCCO`, the viability in assay [1] is 112%. The Potency result in assay [2], in assay [3], in assay [4], in assay [5] and in assay [6] was “inactive” in each case.

`O=C(C[C@@H]1C/C=C\CCC(=O)O[C@H](c2ccccc2)CNC1=O)NCc1ccc(Cl)cc1`: the viability in assay [1] was 117%. The Potency result in assay [2], in assay [3] and in assay [6] was “inactive” throughout.

For `CC1(C)O[C@@H]2C[C@H]3[C@@H]4C[C@H](F)C5=CC(=O)C=C[C@]5(C)[C@H]4[C@@H](O)C[C@]3(C)[C@]2(C(=O)CO)O1`, the viability in assay [1] is 108%. Further, the Potency entry in assay [2], in assay [3], in assay [4] and in assay [6] was “inactive” each time.

`CCc1cc(/C(C)=N/OCc2ccc(C3CCCCC3)c(C(F)(F)F)c2)ccc1CN1CC(C(=O)O)C1`: the Potency was 16.6 µM (active) in assay [1] and 8.33 µM (active) in assay [2]. The Potency result in assay [3], in assay [4] and in assay [6] was “inactive” each time.

Regarding `CN(C)Cc1cccc(N=C(c2ccccc2)c2c(O)[nH]c3cc(C(N)=O)ccc23)c1`, the viability in assay [1] is 78%. For the same molecule, the Potency in assay [2] was 0.662 µM (active). The Potency entry in assay [4] was “inactive”.

`COCCNc1cc(NC(=O)N2CCCc3cc(CN4CCN(C)CC4=O)c(C=O)nc32)ncc1C#N`: the viability in assay [1] is 114%. Moreover, the viability, % of control in assay [2] is 97.1% [at 8.46 µM]. Besides, the viability (% of control) in assay [4] is 96.8% [at 8.46 µM]; in assay [5], 96.5% [at 8.46 µM]; in assay [6], 95.1% [at 8.46 µM].

On to `COc1cc(C)c(/C=C/C(C)=C/C=C/C(C)=C/C(=O)O)c(C)c1C`, for which the viability in assay [1] was 101%. In addition, the Potency in assay [2] is 5.9 µM (active); in assay [5], 1.86 µM (active). Also, the Potency entry in assay [4] and in assay [6] was “inactive” each time.

With `C=C1[C@H](OC(=O)/C=C(\C)CC)C[C@@H](C(C)C)[C@@H]2[C@H]([C@@H](C)OC(C)=O)C(=O)C[C@@H]12`, the Potency was 16.6 µM (active) in assay [1] and 18.6 µM (active) in assay [2]. Moreover, in assay [4], the Potency result is “inactive”.

As usually defined, the viability is a read-out of living cells in per cent, often relative to untreated cells.
